Screens as filed in PubChem BioAssay.
HT1080 IDH1KD tx: toxicity to HT-1080 IDH1 knockdown cells (counter line). HT-1080 IDH1 knockdown viability, ATP luminescence, 48 h. Potency, µM (highest dose often 46.1 µM), inactives show at the top dose activity, negative = toxicity, actives largely listed as cytotoxic. actives 2% (n = 360,000);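 further: potency means the concentration at half of the fitted maximal effect; 0% = DMSO wells and -100% = cell-free medium wells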
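IDH1KD HT-1080 cells, 750/well, RPMI + 5% FBS; compound pinned after 2 h settling; 48 h, 37 °C; CellTiter-Glo luminescence; % activity normalised to DMSO and no-cell wells; curves fitted, classed by r2 and efficacy.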
TDP1 cell CPT: growth inhibition of DT40 Tdp1-/-;hTDP1 cells with camptothecin (screen for TDP1 inhibitors); chicken DT40 Tdp1-/-;hTDP1 cells + 20 nM CPT, ATP luminescence, 48 h; Potency, µM (series often up to 46.2 µM), without a hit: top-dose activity change, negative = growth inhibition, actives largely listed as inhibitors; actives 12% (n = 420,000); AID 686979; further: potency means the concentration at half of the fitted maximal effect; nearly all actives have a fitted effect of over 55% in size
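Cell growth measured by CellTiter-Glo luminescence after a minimum 48 h, 37 C compound exposure with 20 nM CPT in Tdp1-knockout DT40 cells stably expressing hTDP1, seeded 400/well; qHTS titration format.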
HT1080NT lethal: kills 2HG-producing HT-1080-NT fibrosarcoma cells; HT-1080-NT fibrosarcoma viability, CellTiter-Glo ATP luminescence, 48 h; Potency, µM (titrated, usually from 46.1 µM), without a hit: at the top dose activity, negative = less viability, usual class: cytotoxic; actives 1.6% (n = 360,000); AID 686970;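 further: NT is the 2HG producing partner of a matched IDH1 knockdown line; potency means the concentration at half of the fitted maximal effect; 0% = DMSO-treated cells and -100% = media-only wells without cells; nearly all actives have a fitted effect of over 55% in size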
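Viability of the 2HG-overproducing fibrosarcoma line after 48 hours of compound exposure at 37 degrees C was determined by luminescence with CellTiter-Glo, and concentration-effect curves were then fitted and categorized.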
12-LOX inh: inhibitors of human 12S-lipoxygenase ALOX12 | P18054 | purified 12hLO, xylenol orange hydroperoxide absorbance | Potency, µM (highest dose often 108 µM), without a hit: at the highest dose activity change, negative = inhibition, usual class: inhibitors | actives 1.1% (n = 580,000) | AID 1671190; further: potency means the concentration at half of the fitted maximal effect
Target sequence (P18054 whole entry, looked up): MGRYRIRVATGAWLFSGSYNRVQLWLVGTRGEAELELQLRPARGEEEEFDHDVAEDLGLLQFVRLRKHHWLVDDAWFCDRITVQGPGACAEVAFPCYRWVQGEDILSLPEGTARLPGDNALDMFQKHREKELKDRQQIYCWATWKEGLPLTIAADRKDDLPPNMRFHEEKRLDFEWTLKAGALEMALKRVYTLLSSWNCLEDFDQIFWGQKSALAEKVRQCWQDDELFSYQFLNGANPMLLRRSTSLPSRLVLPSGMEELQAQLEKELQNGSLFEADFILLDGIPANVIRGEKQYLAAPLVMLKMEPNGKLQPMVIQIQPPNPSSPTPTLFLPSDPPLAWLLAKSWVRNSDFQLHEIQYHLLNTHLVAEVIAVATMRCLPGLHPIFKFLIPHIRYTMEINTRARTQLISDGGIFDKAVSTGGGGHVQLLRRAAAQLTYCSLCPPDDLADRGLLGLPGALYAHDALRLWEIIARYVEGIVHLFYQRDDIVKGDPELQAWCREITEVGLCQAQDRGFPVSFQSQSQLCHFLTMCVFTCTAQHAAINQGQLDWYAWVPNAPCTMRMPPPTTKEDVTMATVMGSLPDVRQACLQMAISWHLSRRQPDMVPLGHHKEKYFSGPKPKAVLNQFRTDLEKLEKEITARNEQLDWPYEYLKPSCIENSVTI
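Purified human 12hLO at 150 nM in 25 mM Hepes, 0.01% Triton X-100, pH 7.0, preincubated 15 min at room temperature with compound. Reaction started with 40 uM arachidonic acid, 30 min at room temperature. Hydroperoxide measured by Fe-xylenol orange, 573/405 nm absorbance ratio.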
DT40 TDP1 no CPT: qHTS for Inhibitors of human tyrosyl-DNA phosphodiesterase 1 (TDP1): qHTS in cells in absence of CPT. DT40 Tdp1-/- hTDP1 cells, no CPT, ATP luminescence, 48 h. Potency, µM (highest dose often 46.2 µM), for the others: at the highest dose activity change, negative = growth inhibition, most hits filed as inhibitors. actives 15% (n = 420,000); further: potency means the concentration at half of the fitted maximal effect; nearly all actives have a fitted effect of over 55% in size
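Compound effects on proliferation are scored in DT40 Tdp1-/-;hTDP1 cells in the absence of CPT. ATP levels (CellTiter-Glo luminescence) are recorded after a ≥48 hr, 37 °C incubation.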
IL-1B inflam inh: blocks inflammasome-driven IL-1 beta release. THP-1 LPS/ATP IL-1B secretion, AlphaLISA, 16 h; stronger effect = lower value. activity change, % at 57.5 µM. actives 4.7% (n = 360,000). AID 743279; in the data active means activity change below about -50%; inconclusive means mostly about -30% to -49%
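Secreted IL-1B measured by AlphaLISA bead assay after 16 h compound exposure of THP-1 cells; compounds (final up to 57.5 uM) added 1 h before LPS (250 ng/mL) and ATP (1.25 mM) stimulation; lower signal means less secretion.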
* hit, by the source's call; i = inactive; u = inconclusive; x = no result shown; [ ] = dose if it differs, or a comment. The entries come from a sample that favours hits as a whole. Unless noted, the call rests on the fitted dose curve; in most records, active means well fitted curve in the direction sought with a large enough effect; inconclusive means small, poorly fitted or top-dose-only effect, or another doubt; inactive means no such curve, though single readings can be large; an effect the other way counts as inactive or inconclusive. Unless noted, on the % scale 0 is the no-effect control and ±100 the full control effect.

SMILES | HT1080 IDH1KD tx | TDP1 cell CPT | HT1080NT lethal | 12-LOX inh | DT40 TDP1 no CPT | IL-1B inflam inh
CCC(C)c1ccc(NC(=S)NCc2ccccc2OC)cc1 (centres undefined) | -20% | u | -27% | u | 23µM* | 22
Cc1ccc(-c2nc(C3CCCN(S(=O)(=O)c4ccc(C)cc4)C3)no2)cc1 (centres undefined) | 0% | 16µM* | 4% | 24%[57.4 µM] | u | 0
O=C(c1csnn1)N1CCC2(CC1)CN(c1cccc(-c3ccccc3)c1)C2 | x | 23µM* | x | 2%[57.4 µM] | 21µM* | x
NC(=O)COc1ccc(-n2cnnn2)cc1 | 1% | -2% | 4% | -7% | 5% | -3
O=C1CSC(=NC2CCCCC2)N1 | -1% | 23µM* | 1% | 22% | 18µM* | -96*
O=C(Cn1cc(S(=O)(=O)Cc2ccc(F)cc2)c2ccccc21)NCc1ccccc1Cl | x | u | x | u | 21µM* | x
COCCNc1nc(Oc2cccc(NC(C)=O)c2)c2sccc2n1 | -5% | u | -2% | -3% | -23% | 26
CC(=O)c1cccc(NC(=O)C2CCN(c3nnc(-n4cccc4)s3)CC2)c1 | x | u | x | 3% | u | x
COc1ccc(C(=O)N2CCC3(C2)C(=NC2CCCC2)NC(=O)N3c2cccc(OC)c2)cc1 (centres undefined) | x | x | x | 6%[6.33 µM] | x | x
Cc1cccc(C)c1NC(=O)C(=O)c1c(C)[nH]c2ccccc12 | x | x | x | 3% | x | x
Cc1cc(=S)c2ccccc2[nH]1 | -21% | u | u | u | -15% | -86*
COc1cccc(/C=N/NC(=O)c2cc3c(OC)ccc(OC)c3[nH]2)c1O | 26µM* | 6.5µM* | u | 9% | 4.1µM* | 80
CC(=O)Nc1cccc(Oc2ccc3nnc(-c4ccc(Cl)cc4)n3n2)c1 | x | x | x | -35% | x | x
COc1ccc(-n2c(=O)c(-c3ccc(Cl)cc3)nc3cnc(N(C)C)nc32)cc1 | x | -20% | x | 11µM* | -2% | x
CCC(C)NC(=O)/C=C1\Sc2ccccc2NC1=O (centres undefined) | 7% | -12% | 28% | 9% | u | -61*
COc1ccc(C(c2nnnn2Cc2ccc(F)cc2)N2CCN(c3ccccc3)CC2)cc1 (centres undefined) | -15% | u | -8% | 20% | u | -20
CC1CCC(NC(=O)c2ccccc2Sc2ccccc2C#N)CC1 (centres undefined) | x | x | x | -26% | x | x
CN(C(=O)CC(c1ccccc1)c1ccc(Cl)cc1)C1CCOCC1 (centres undefined) | x | x | x | -27% | x | x
CCCCCCCc1ccc(-c2ccc(OC(F)F)cc2)nc1 | x | x | x | 4% | x | x
CC1CCCCN1C(=O)CN1CCN(C(=O)CCc2c[nH]c3ccccc23)CC1 (centres undefined) | x | x | x | -11% | x | x
CCOC(=O)N(C)c1c(CC)nc2c(OCc3ccc(C(F)(F)F)cc3)cccn12 | u | u | u | 10% | 13µM* | -9
Cc1ncsc1C(=O)N(Cc1ccccc1)C1CC1 | x | x | x | 9% | x | x
CC(=O)Nc1ccc(-c2c(-c3ccccc3)ncn2Cc2ccnc(C)c2)cc1 | x | x | x | 2% | x | x
COc1ccc(-c2ccc(/C=N/N3C(=O)C4C5C=CC(C6CC56)C4C3=O)o2)c([N+](=O)[O-])c1 (centres undefined) | 5% | u | -9% | -20% | 23µM* | -1
COc1ccc(S(=O)(=O)N2CCN(C(=O)c3cc(-c4ccc(Br)cc4)n[nH]3)CC2)cc1OC | u | 9.2µM* | u | 32% | 7.3µM* | x
SMILES | HT1080 IDH1KD tx | TDP1 cell CPT | HT1080NT lethal | 12-LOX inh | DT40 TDP1 no CPT | IL-1B inflam inh
CCCN1CCC(NC(=O)c2cccc(Oc3ccccc3)c2)CC1 | -1% | u | -3% | -6% | 23µM* | i
Cc1ccc2nc(-c3ccccn3)cc(C(=O)N3CCN(c4ncccn4)CC3)c2c1 | -14%[9.24 µM] | 21µM* | -6% | 153% | 13µM* | 1
Cc1c(C(=O)NCc2ccoc2)oc2ccc3c(c12)C(=O)CC(C)(C)O3 | u | 15µM* | 0% | 87% | u | -52*
COc1ccc(CN2C(=O)c3ccccc3C(/C=N/OCc3ccc(Cl)cc3)C2=O)cc1 (centres undefined) | u | 13µM* | -30% | -2% | 12µM* | 8
Cc1c(C)c2ccc(OC(C)C(=O)NCCc3ccc(S(N)(=O)=O)cc3)cc2oc1=O (centres undefined) | x | x | x | -1% | x | x
CCOc1ccc(CCNC(=O)c2ccc(CSCc3ccccc3C)o2)cc1OCC | x | 16µM* | x | -26% | 16µM* | x
COc1ccc(CN(Cc2ccco2)c2cnc(S(C)(=O)=O)nc2C(=O)Nc2ccc(C)cc2C)cc1 | x | u | x | -1% | u | x
COc1ccc(OCCSc2nc(N)cc(N)n2)cc1 | -21% | -4% | -12% | -9% | u | 0
Cc1ccc(C(=O)CSC2=C(C#N)C(c3ccco3)C3=C(CC(C)(C)CC3=O)N2)cc1 (centres undefined) | u | 13µM* | -30% | 19% | 10µM* | -85*
Cc1oc(-c2nc(C#N)c(NCc3ccco3)o2)cc1S(=O)(=O)N1CCCC1 | x | x | x | 28% | x | x
Cn1c(=O)c2c(ncn2Cc2cccc3ccccc23)n(C)c1=O | x | x | x | -46% | x | x
O=C(CC1CCN(C(=O)c2cccc(F)c2)C1)NCc1ccccc1 (centres undefined) | x | x | x | 10% | x | x
COc1ccc(C2(O)CCN(CC(=O)Nc3nc(-c4ccccc4)cs3)CC2)cc1 | u | u | u | 2% | u | -98*
Cc1ccc2c(c1)N(CC(=O)NCc1cccc(Cl)c1)C(=O)c1cccnc1O2 | x | u | x | -6% | u | x
Cc1ccc2cc(CN(CC3CCCO3)C(=S)NCc3ccco3)c(=O)[nH]c2c1 (centres undefined) | -12% | -2% | -2% | -19% | -14% | u
O=C1c2ccccc2-c2onc3ccc(Oc4ccccc4)c1c23 | 4.1µM* | 3.3µM* | -13% | -3% | 2.6µM* | -25
COc1ccc(N2C(=O)CSC23C(=O)N(CC(=O)NCCc2ccccc2)c2ccccc23)cc1 (centres undefined) | x | 16µM* | x | -5% | u | x
COc1cccc2cc(-c3cc(=O)oc4ccc(OC(C)=O)cc34)oc12 | x | x | x | 9% | x | x
